Pf Dd2 growth – qHTS Primary assay for Inhibitors of Plasmodium falciparum Dd2 growth in vitro. Potency, µM (titrated, usually from 28.9 µM), without a hit: at the highest dose activity, negative = inhibition, actives largely listed as inhibitors. actives 4.3% (n = 120,000). P. falciparum Dd2 growth, SYBR Green, 72 h; active means well fitted inhibition curve with a large enough effect;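 further: plate controls were DMSO vehicle for no effect and reference drug for full effect; nearly all actives have a fitted effect of over 65% in size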
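Readout: SYBR Green fluorescence, 485 nm excitation, 535 nm emission, after ~16 h lysis at 37C. Before that, Dd2-infected red cells (2.5% hematocrit) grew 72 h with compound, 29 uM top final concentration.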
* marks the source's active call; other numbers are inactive results; i = inactive; [ ] = remark or other dose. This is one part of a sample in which hits are shown more often than they occur. Potency means the concentration at half of the fitted maximal effect.

SMILES	Pf Dd2 growth
COc1ncccc1Nc1cnc2ccc(N(C)C)nn12	i
CCNC(=O)c1c(NC(=O)COc2ccc(F)cc2)sc2c1CCCC2	-2%
Cc1ccc(C(=O)N2CCC(C(NC(=O)C(C)C)C(=O)NCC(C)C)CC2)cc1 (stereo unspecified)	i
O=C(NCc1nnc2ccc(-c3ccc(F)cc3)nn12)c1cccc(C(F)(F)F)c1	i
O=C1NC(=NC2CCCC2)C2(CCN([S+](=O)([O-])c3ccccc3)C2)N1c1cc(F)cc(F)c1 (stereo unspecified)	-14%
Cn1nc(C(=O)NC2CCCN(c3cc(-c4ccc(F)cc4)[nH]n3)C2)c2ccccc21 (stereo unspecified)	-10%
COc1ccc(C2(C(=O)N3CCC(CC(=O)NC4CC4)C3)CC2)cc1 (stereo unspecified)	26%
Cc1ccc(-c2nnc(Nc3ccc(O)cc3)c3ccccc23)cc1S(=O)(=O)N1CCOCC1	8.9µM*
Cc1ccc(-c2nc3c(c(SCC(=O)Nc4ccccc4Cl)n2)Cc2c(CO)cnc(C)c2O3)cc1	19%
CCC(=O)N1CCc2nc(N3CCN(Cc4cccnc4)CC3)sc2C1	i
COCCNc1nc2c([S+](=O)([O-])c3cc(OC)ccc3OC)nnn2c2ccccc12	-17%
Cc1cc(=O)n(CC(=O)NCc2ccccc2Br)c(N2CCOCC2)n1	i
Cc1ccn2c(Nc3ccc4c(c3)OCO4)c(-c3ccc(N(C)C)cc3)nc2c1	13µM*
CCOc1ccc(-c2nc(SCC(=O)Nc3ccc4c(c3)OCCO4)c(-c3ccc(F)cc3)[nH]2)cc1	-19%
Cc1cc(C(=O)N2CCCN(C)c3ccccc32)nn1C	i
COc1ccc(CN2C[C@@H](F)[C@@H](OCc3nc4ccc(F)cc4[nH]3)C2)cn1	-16%[44.1 µM]
CN1CC(=O)N(C2CCNCC2)Cc2c(NC3CCCCCC3)ncnc21	-8%
Cc1cccc(C)c1Nc1sc(C(=O)c2ccccc2)c(N)c1S(=O)(=O)c1ccccc1	i
O=C(NC1CCN(c2cc(-c3ccc(F)cc3)[nH]n2)C1)c1ccccc1 (stereo unspecified)	-9%
COc1cc2c(cc1OC)C(CNC(=O)c1cccc(F)c1)N(C(=O)Nc1ccc(C)cc1)CC2 (stereo unspecified)	i
CC(C)(C)OC(=O)N1CCC(c2c(C(=O)NC3CCN(Cc4ccccc4)CC3)cnn2-c2cccc(F)c2)CC1	-17%
CC(C)NC(=O)[C@@H]1C[C@H](N)CN1C(=O)c1ccccc1-c1ncc[nH]1	2%
O=C1CCN(S(=O)(=O)c2ccccc2)CCCN(C(=O)c2ccc3ccccc3n2)CCN1	11µM*
COc1ccccc1-c1[nH]nc2ncc(-c3ccc(C)cc3)nc12	i
N[C@@H]1CC[C@@H]1NC(=O)c1ccccc1-c1nc(-c2ccccc2)no1	-18%
SMILES	Pf Dd2 growth
O=C1NCCOCCCN(S(=O)(=O)c2ccc3c(c2)CCC3)[C@H]2CCC[C@@H]12	-23%
Cc1ccc(C2Cn3nnc(C(=O)N4CCC(C(=O)NCc5ccncc5)CC4)c3CO2)cc1 (stereo unspecified)	i
Cc1ccc(CN2CCCCCCNC(=O)CC2c2ccccc2)s1 (stereo unspecified)	8.9µM*
COC(=O)CC(=O)CSc1nc2cc(C(=O)NCC(C)C)ccc2c(=O)n1CCc1ccccc1	11µM*
C[S+](=O)([O-])CCn1ncc2cc(OCc3cccc(-c4ccccc4O)c3)ccc21	7.9µM*
COCCN(Cc1nc(-c2cc3c(cc2Cl)OCO3)oc1C)C(C)C	-17%
CCc1ccc(OCC2c3cc(OC)c(OC)cc3CCN2C(=O)Cc2ccc(OC)c(OC)c2)cc1 (stereo unspecified)	8.9µM*
CCOc1ccc(C2=CC(c3cc(Br)ccc3F)n3ncnc3N2)cc1Cl (stereo unspecified)	11µM*
COCCN1C(=O)[C@@H]2C[C@@H](CN2C2CCCC2)Oc2ccccc21	-30%[44.1 µM]
CC(C)c1ccc(NC(=O)c2ccc3c(c2)CCN3S(=O)(=O)c2ccccc2)cc1	8.9µM*
C#CCN(C)Cc1nc(C2(O)CCN(CC3CC3)CC2)cs1	i
COc1cc2c(cc1CN1CCCC(CO)(CC=C(C)C)C1)OCCO2 (stereo unspecified)	7.9µM*
Cc1ccc(NC(=O)C2CCN(S(=O)(=O)c3cccc4nsnc34)CC2)cc1F	-16%
O=Cc1cccc(-c2cccs2)c1	-14%[44.1 µM]
O=C(Nc1ccc(Cl)cc1Cl)c1ccc2cc[nH]c2n1	-7%
CN(C)c1ccc2ncc(Nc3ccccc3Cl)n2n1	-16%[44.1 µM]
Cc1cccc(C)c1-c1cc(C(=O)NC2CC2)c2cnn(C)c2n1	1%
CCN(C1CCOCC1)C1CN(C(=O)c2ccoc2)C1	-21%
CCOc1cc(C2Sc3ccccc3NC3=C2C(=O)c2ccccc23)ccc1O (stereo unspecified)	11µM*
O=C([C@@H]1C[C@H](Oc2ccccc2)CN1C(=O)C1CCCCC1)N1CCCC1	-24%
Cc1cccc(NC(=O)CN2C(=O)NC3(CCC(C)CC3)C2=O)c1C (stereo unspecified)	54%
CCCNC(=O)N1CCOc2ccc(CN3CCc4ccccc4C3)cc2C1	-15%
CCC1=C(C(=O)OC)C(c2ccccc2)N2C(CC(=O)NCC3CC3)=CSC2=N1 (stereo unspecified)	-3%
CC(=O)N1CCc2c(sc3c2c(=O)n(-c2ccccc2C)c(=O)n3CC(=O)c2ccccc2)C1	-4%
Cc1ccc(C(=O)NC2CCN(c3cnn(CC4CC4)c(=O)c3)CC2)cc1C	i
SMILES	Pf Dd2 growth
COc1cccc(CNC(=O)c2cc3c(s2)-c2ccccc2OC3)c1	17%
CCN(Cc1ccccc1)C(=O)CC1CCCN(c2cn[nH]c(=O)c2)C1 (stereo unspecified)	12%
CCc1c(C)sc2c1CCN(Cc1cccc(OC)c1)C2c1ccccc1 (stereo unspecified)	7.9µM*
COc1cc2c(cc1OC)C(COc1ccccc1OC)N(C(=O)c1ccc(S(=O)(=O)N(C)C)cc1)CC2 (stereo unspecified)	i
O=C(CC1COCCN1)N(Cc1cccnc1)Cc1cccnc1 (stereo unspecified)	4%
COCCN1C(=O)c2ccccc2C(C(=O)Nc2ccc(F)cc2)C12CCCCC2 (stereo unspecified)	-19%
Cc1nn(-c2ccccn2)c(C)c1[C@@H]1C=C[C@@H](NC(=O)CC(C)(C)CC(=O)O)C1	i
COC(=O)c1ccc2nc(CO[C@H]3CN(C(C)C)C[C@H]3F)[nH]c2c1	i
CC(C)(C)n1ccc(C(=O)N2CCN(c3cccc(Cl)c3)C(=O)C2)c1	-8%
COc1ccc(CN2CCNc3cc(-c4ccnc(C)c4)ncc3C2)cc1O	-4%[44.1 µM]
COc1ccc(OC)c(CNC(=O)CC2CCCCN(C)C2=O)c1 (stereo unspecified)	-6%
Cc1noc([C@H]2CCN(S(=O)(=O)c3cn(C)cn3)C[C@H]2NC(=O)C2CC2)n1	i[5.79 µM]
NCC(=O)N1CCCC(N2CCN(c3cccc(C(F)(F)F)c3)CC2)C1 (stereo unspecified)	-18%
COc1ccc(Br)c2c1-c1nc(NC(=O)c3ccc(F)cc3)sc1C2	2.8µM*
CCOc1ccc(CCNc2ncnc3onc(-c4ccc(Cl)cc4)c23)cc1OCC	i

Screening results: PubChem, National Center for Advancing Translational Sciences (NCATS)
